Laboratory results published in PubChem BioAssay (NCATS).
Records with an inconclusive call do not appear. Calls follow the shape of the dose curve; as a rule, active = well fitted curve in either direction with a large enough effect (not every such curve was filed as active); inconclusive = small, poorly fitted or top-dose-only effect, or another doubt; inactive = flat fitted curve, though single readings scatter.

experiment: NFAT Signaling Pathway (AID 444); conditions: Jurkat NFAT-bla M1, carbachol, beta-lactamase ratio, 5 h; at 7.69 µM (top of the series) unless noted
Text: NCGC Assay Overview: The nuclear factor of activated T cells (NFAT) family of transcription factors has been found primarily in most immune system cells and some other non-immune cells. NFAT plays the immunomodulatory role, primarily in T-cell activation and differentiation. NFAT target genes are also involved in the regulation of apoptosis and differentiation in non-immune cell types. The NFAT sequence was engineered to the upstream of the ?-lactamase reporter gene and transfected into Jurkat cells with co-transfection of muscarinic receptor1 [provided by Invitrogen Corp]. When an extracellular stimulus, such as carbachol, binds to the GPCR M1 receptor, it stimulates a signaling cascade that activates NFAT response element and ?-lactamase expression by phosphorylating the NFAT binding protein. This cell based ?-lactamase reporter gene assay can accurately monitor any changes occurring along the NFAT pathway, and can be used for screening small molecule inhibitor or activator upon activation by carbachol EC50 concentration. A small molecular library were screened in a titration series resulting in AC50s (can be either IC50s or EC50s).
NCGC Assay Protocol Summary: The cells were prepared in RPMI 1640 medium containing 0.1% dialyzed FBS and 25 mM HEPES at 1.6 x 10^6cell/ml. The assay was performed in 1536-well plate format as follows: 5 ul of cell preparation 23 nl of compounds 1ul of carbachol (final concentration 1 uM) Briefly centrifuge the plates and incubate at 37 °C for 5 hours 1 ul of CCF4 dye mixture Incubate the plates at RT for 1 hour Read the plate in EnVision plate reader (Ex= 405nm, and Em1=460nm and Em2=530nm). The %Activity was determined from the ratio of 460nm/530nm. Data normalization and AC50 calculations were accomplished using GeneData software.
% is scaled to controls: 0 for no effect and ±100 for the full control effect.

Activity change, negative = inhibition, inactive:
CC(C)(CO[C@H]1C[C@H]2CC[C@@]1(C)C2(C)C)[N+](=O)[O-] 7.34%
C[C@H]1CN(CCO)CCN1c1ccccc1 -5.83%
Cc1ccc(-c2nnc(-c3ccc4ccccc4c3)o2)cc1 -21%
c1ccc(B2OC[C@@H]3OB(c4ccccc4)O[C@H]([C@@H]4COB(c5ccccc5)O4)[C@@H]3O2)cc1 19.9%
N[C@H](CCCC(=O)O)C(=O)O 7.48% [at 38 µM]
O=C(O)C(=Cc1ccnc2ccccc12)C(=O)O 24.2%
COc1ccc(Oc2ncc3nc(C)c(=O)n(Cc4ccc(F)cc4)c3n2)cc1 -3.9%
O=C(O)C(Cc1cccs1)C(=O)O 8.62%
C[C@@H]1CCCN(CP(=O)(c2ccccc2)c2ccccc2)C1 -1.11%
NC(=O)[C@@H]1CCCNC1 6.45%
Cn1c(=O)c2c(nc(N/N=C\c3ccccc3C(=O)O)n2C)n(C)c1=O 5.57%
C#CCOC(=O)[C@H](N)CC(N)=O 13.9%
CC(C)=C[C@H]1[C@@H](C(=O)Oc2ccccc2C(C)C)C1(C)C 3.56%
Cc1ccc(N=Nc2c(O)ccc3cc(S(=O)(=O)O)ccc23)cc1 -0.401%
N=C(N)SCc1cccc2c(=O)cc(-c3ccccc3)oc12 -23%
Cc1ccc(S(=O)(=O)N[C@H](C(=O)O)C(C)C)cc1 -0.0198%
Cc1ccc(Nc2nnc(-c3ccc4c(c3)OCO4)o2)c(C)c1 1.57%
CCN1/C(=C\C(C)=O)Sc2ccc(OC)cc21 10.3% [at 38 µM]
CN(C)CCNc1nc2c(c(=O)n(C)c(=O)n2C)n1C 4.81%
O=S(=O)(O)CCCc1cccc2ccccc12 3.52%
O=C(O)C(F)(F)C(F)(F)C(F)(F)C(F)(F)C(=O)O 6.75%
C=C[C@]1(C)C[C@H](OC(=O)CO)[C@]2(C)C3C(=O)CC[C@]3(CC[C@H]2C)[C@H](C)[C@H]1O (stereo not given in full) -4.75%
O=c1c(CCc2ccccc2)nc2cnc(Oc3ccccc3)nc2n1C[C@H]1CCCO1 -10.8%
S=C(Nc1ccc2cn[nH]c2c1)Nc1ccc2cn[nH]c2c1 19.4%
NNC(=O)[C@@H](O)[C@H](O)C(=O)NN 10.2%
CCCn1cnc2c(SCC(=O)O)nc(N)nc21 -8.4%
Cc1ccc(C)c(C(=N)c2ccccc2Cc2ccccc2)c1 -12.9%
N#CC[N+]1(Cc2ccccn2)CCCC1 0.385%
CCSCCCC(=O)O 2.17%
CN(C)c1ccc(C2N([C@H](C#N)c3ccc(N(C)C)cc3)CCCN2[C@@H](C#N)c2ccc(N(C)C)cc2)cc1 (stereo not given in full) -11.3%
O=C(O)c1ccccc1-c1ccccc1C(=O)Nc1ccc2c(c1)Cc1ccccc1-2 -20.4%
COc1ccc(C(=O)N2CCC3(CC2)CCN(c2ccccn2)CC3)cc1 -26.9%
Nc1c(OCC(=O)O)ccc2cc(S(=O)(=O)O)ccc12 -3.75%
ClC(Cl)(Cl)C(N1CCN(c2ccccc2)CC1)N1CCN(c2ccccc2)CC1 -2.17%
COc1ccc(C[N+](C)(C)N)cc1OC -4.71%
[N-]=[N+]=NC[C@@H]1O[C@@H](n2cnc3c(N)ncnc32)[C@@H]2O[C@@H]21 10.3%
C[N+](C)(C)[C@H](Cc1c[nH]c(=S)[nH]1)C(=O)O -2.8%
O=C(O)c1cccc(S(=O)(=O)NCCO)c1 3.24%
Cc1c2cnccc2c(C)c2c1c1ccccc1n2CCOC(=O)c1ccccc1 -4.41%
O=C(CCN1CCCCC1)N1CCc2c([nH]c3ccccc23)[C@H]1c1cccnc1 -15.8%
